Reference: PubChem BioAssay (EPA / NIEHS)
Several values for one entry are separate records, joined by “and”; a condition that tells them apart may be missing. Identical values can stand only once. Inconclusive results are not listed. Some structures have more than one record in an assay (separate samples or runs), and their calls can disagree. Activity calls are given as the source filed them. How the source made its calls, unless noted: active means hit-call score of the fitted dose curve at least 0.9, where 1 is the maximum; inactive means score below 0.9.

How the values were obtained:
[1] = BSK_4H_Eotaxin3: BioMAP Diversity Plus: 4H Assay for Eotaxin 3 Biomarker Activity (AID 2283000); details: primary human endothelial cells (HUVEC); actives raise or lower the signal
Outline: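 ELISA quantitation of CCL26 (Eotaxin-3) protein from chemically dosed human vascular endothelial cells at 24 h; increases and decreases both scored relative to DMSO-treated baseline.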

[2] = biological target: human Peroxisome Proliferator-activated Receptor alpha (PPARa), PPARA (gene 5465) (UniProt Q07869); assay: ATG_PPARa_TRANS: Attagene TRANS-FACTORIAL HepG2 Assay for human Peroxisome Proliferator-activated Receptor alpha (PPARa) (AID 2283001; active means hit-call score of the fitted dose curve at least 0.9, where 1 is the maximum;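 on AC50: potency for gain of reporter signal over DMSO so agonist or activator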)
Chain of human Peroxisome Proliferator-activated Receptor alpha (PPARa), PPARA (gene 5465) (Q07869 whole entry, looked up, the tested form may be a part): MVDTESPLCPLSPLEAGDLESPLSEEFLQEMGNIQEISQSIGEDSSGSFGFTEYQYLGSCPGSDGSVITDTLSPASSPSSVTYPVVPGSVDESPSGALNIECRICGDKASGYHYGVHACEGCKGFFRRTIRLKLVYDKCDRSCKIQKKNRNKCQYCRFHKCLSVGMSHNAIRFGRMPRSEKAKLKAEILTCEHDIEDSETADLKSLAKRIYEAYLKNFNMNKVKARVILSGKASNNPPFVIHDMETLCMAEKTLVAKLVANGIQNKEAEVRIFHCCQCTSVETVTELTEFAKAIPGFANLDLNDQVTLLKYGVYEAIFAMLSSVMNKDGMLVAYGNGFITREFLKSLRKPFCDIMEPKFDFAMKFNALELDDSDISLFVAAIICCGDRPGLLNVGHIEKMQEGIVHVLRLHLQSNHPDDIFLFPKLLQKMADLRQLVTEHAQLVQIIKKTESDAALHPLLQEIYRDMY
Outline: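 HepG2 cells transiently transfected with multiplexed GAL4-UAS reporter units and chimeric NR-Gal4 constructs were dosed for 24 h. Reporter mRNA was measured by RT-PCR with fluorescent labelling and capillary electrophoresis; gain of signal fitted against DMSO.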

[3] = read-out: Intercellular Adhesion Molecule 1 (ICAM1), ICAM1 (gene 3383); assay: BSK_3C_ICAM1: BioMAP Diversity Plus: 3C Assay for Intercellular Adhesion Molecule 1 (ICAM1) Biomarker Activity (AID 2283003); details: primary human endothelial cells (HUVEC); actives raise or lower the signal
Outline: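 Primary human umbilical vein endothelial cells in the BioMAP 3C system were exposed to chemicals for 24 h, then ICAM-1 was quantified by ELISA. Activity was fitted bidirectionally against the DMSO negative control baseline.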

[4] = BSK_3C_Proliferation: Cell Proliferation Assessment in the BioMAP Diversity Plus: 3C Assay (AID 2283006); details: primary human endothelial cells (HUVEC);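 on AC50: potency may reflect either rise or fall in cell number versus DMSO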
Outline: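 Human umbilical vein endothelial cells were grown sub-confluent and exposed to chemical for 48 h, then fixed with 10% TCA and stained with 0.1% sulforhodamine B; absorbance at 560 nm gave relative cell number, fitted bidirectionally against DMSO baseline.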

[5] = biological target: Peroxisome proliferator-activated receptor gamma (Homo sapiens) (UniProt P37231); assay: ATG_PPARg_TRANS: Attagene TRANS-FACTORIAL HepG2 Assay for human Peroxisome Proliferator-activated Receptor-gamma (PPARg) (AID 2283007; active means hit-call score of the fitted dose curve at least 0.9, where 1 is the maximum)
Chain of Peroxisome proliferator-activated receptor gamma (Homo sapiens) (P37231 whole entry, looked up): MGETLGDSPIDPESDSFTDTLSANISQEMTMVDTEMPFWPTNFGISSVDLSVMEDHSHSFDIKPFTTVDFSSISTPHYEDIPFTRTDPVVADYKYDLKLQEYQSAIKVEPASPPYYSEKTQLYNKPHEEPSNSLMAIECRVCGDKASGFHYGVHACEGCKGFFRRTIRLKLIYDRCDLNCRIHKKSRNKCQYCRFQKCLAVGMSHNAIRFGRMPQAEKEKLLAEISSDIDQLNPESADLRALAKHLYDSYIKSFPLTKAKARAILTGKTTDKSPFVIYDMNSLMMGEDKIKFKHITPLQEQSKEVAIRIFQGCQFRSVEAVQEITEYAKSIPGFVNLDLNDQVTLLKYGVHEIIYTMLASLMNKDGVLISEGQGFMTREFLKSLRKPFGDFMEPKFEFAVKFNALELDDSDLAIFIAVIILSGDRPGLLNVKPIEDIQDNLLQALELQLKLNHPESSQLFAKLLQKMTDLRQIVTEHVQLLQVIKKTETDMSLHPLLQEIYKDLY
Outline: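 Multiplexed reporter transcription units in HepG2, 24 h dosing, reporter transcripts quantified by fluorescent RT-PCR and capillary electrophoresis. Increase over DMSO scored.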

[6] = biological target: Nuclear receptor subfamily 1 group I member 2 (Homo sapiens) (UniProt O75469); assay: ATG_PXR_TRANS: Attagene TRANS-FACTORIAL HepG2 Assay for human Pregnane X Receptor (PXR) (AID 2283008; active means hit-call score of the fitted dose curve at least 0.9, where 1 is the maximum)
Chain of Nuclear receptor subfamily 1 group I member 2 (Homo sapiens) (O75469 whole entry, looked up, the tested form may be a part): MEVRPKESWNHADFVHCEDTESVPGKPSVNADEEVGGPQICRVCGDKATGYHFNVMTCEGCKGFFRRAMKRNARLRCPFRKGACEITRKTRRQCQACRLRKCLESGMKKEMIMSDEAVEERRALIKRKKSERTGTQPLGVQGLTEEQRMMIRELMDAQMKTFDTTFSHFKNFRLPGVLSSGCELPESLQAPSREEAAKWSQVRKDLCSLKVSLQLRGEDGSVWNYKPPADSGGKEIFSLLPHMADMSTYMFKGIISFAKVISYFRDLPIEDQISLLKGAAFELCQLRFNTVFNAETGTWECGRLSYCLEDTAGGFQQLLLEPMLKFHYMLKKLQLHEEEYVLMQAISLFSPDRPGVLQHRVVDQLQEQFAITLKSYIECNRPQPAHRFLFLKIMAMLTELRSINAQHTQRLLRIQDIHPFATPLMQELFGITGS
Outline: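 HepG2 cells transiently transfected with GAL4-UAS reporter units and PXR-Gal4 chimera, exposed 24 h. Reporter mRNA quantified by RT-PCR, fluorescent labelling, HpaI digestion and capillary electrophoresis; gain of signal vs DMSO.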

[7] = biological target: human Peroxisome Proliferator-activated Receptor delta (PPARd), PPARD (gene 5467) (UniProt Q03181); assay: ATG_PPARd_TRANS: Attagene TRANS-FACTORIAL HepG2 Assay for human Peroxisome Proliferator-activated Receptor delta (PPARd) (AID 2283002; active means hit-call score of the fitted dose curve at least 0.9, where 1 is the maximum)
Chain of human Peroxisome Proliferator-activated Receptor delta (PPARd), PPARD (gene 5467) (Q03181 whole entry, looked up, the tested form may be a part): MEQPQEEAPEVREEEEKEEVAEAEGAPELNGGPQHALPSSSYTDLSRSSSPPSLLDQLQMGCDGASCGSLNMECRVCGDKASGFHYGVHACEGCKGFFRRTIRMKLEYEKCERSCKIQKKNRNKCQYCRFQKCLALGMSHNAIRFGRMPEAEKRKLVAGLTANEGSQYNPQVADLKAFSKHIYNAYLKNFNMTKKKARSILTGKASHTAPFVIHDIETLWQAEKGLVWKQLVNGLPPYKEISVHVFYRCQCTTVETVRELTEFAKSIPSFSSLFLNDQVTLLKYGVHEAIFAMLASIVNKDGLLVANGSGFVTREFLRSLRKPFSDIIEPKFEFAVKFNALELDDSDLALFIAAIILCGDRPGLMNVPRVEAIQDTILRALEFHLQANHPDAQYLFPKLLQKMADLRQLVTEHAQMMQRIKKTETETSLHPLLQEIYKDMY
Outline: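 Multiplexed trans-activation format: HepG2 liver cells expressing exogenous NR-Gal4 chimeras and GAL4-UAS reporters were exposed for 24 h. Reporter mRNA was detected by RT-PCR with capillary electrophoresis fluorescence; activity fitted as gain of signal relative to DMSO.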

[8] = biological target: human Retinoic Acid Receptor beta (RARb), RARB (gene 5915) (UniProt P10826); assay: ATG_RARb_TRANS: Attagene TRANS-FACTORIAL HepG2 Assay for human Retinoic Acid Receptor beta (AID 2283004; active means hit-call score of the fitted dose curve at least 0.9, where 1 is the maximum)
Chain of human Retinoic Acid Receptor beta (RARb), RARB (gene 5915) (P10826 whole entry, looked up, the tested form may be a part): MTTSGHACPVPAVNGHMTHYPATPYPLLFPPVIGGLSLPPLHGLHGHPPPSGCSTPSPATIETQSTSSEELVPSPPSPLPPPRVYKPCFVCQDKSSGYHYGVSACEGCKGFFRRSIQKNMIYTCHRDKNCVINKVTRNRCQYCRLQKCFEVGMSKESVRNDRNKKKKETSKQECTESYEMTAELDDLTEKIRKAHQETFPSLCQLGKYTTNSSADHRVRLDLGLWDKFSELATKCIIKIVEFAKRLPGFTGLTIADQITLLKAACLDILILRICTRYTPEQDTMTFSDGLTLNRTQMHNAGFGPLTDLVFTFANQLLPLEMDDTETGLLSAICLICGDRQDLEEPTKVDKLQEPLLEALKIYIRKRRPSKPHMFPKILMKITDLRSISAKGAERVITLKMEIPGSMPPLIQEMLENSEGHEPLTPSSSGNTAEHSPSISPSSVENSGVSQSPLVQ
Outline: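 Fluorescent capillary-electrophoresis detection of GAL4-UAS reporter mRNA defines the endpoint, with induction over DMSO-treated wells scored as activity. Transiently transfected human hepatoma HepG2 cells expressing exogenous NR–Gal4 proteins are exposed to test chemicals for 24 h.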

[9] = biological target: human Retinoic Acid Receptor gamma (RARg), RARG (gene 5916) (UniProt P13631); assay: ATG_RARg_TRANS: Attagene TRANS-FACTORIAL HepG2 Assay for human Retinoic Acid Receptor gamma (RARg) (AID 2283009; active means hit-call score of the fitted dose curve at least 0.9, where 1 is the maximum)
Chain of human Retinoic Acid Receptor gamma (RARg), RARG (gene 5916) (P13631 whole entry, looked up, the tested form may be a part): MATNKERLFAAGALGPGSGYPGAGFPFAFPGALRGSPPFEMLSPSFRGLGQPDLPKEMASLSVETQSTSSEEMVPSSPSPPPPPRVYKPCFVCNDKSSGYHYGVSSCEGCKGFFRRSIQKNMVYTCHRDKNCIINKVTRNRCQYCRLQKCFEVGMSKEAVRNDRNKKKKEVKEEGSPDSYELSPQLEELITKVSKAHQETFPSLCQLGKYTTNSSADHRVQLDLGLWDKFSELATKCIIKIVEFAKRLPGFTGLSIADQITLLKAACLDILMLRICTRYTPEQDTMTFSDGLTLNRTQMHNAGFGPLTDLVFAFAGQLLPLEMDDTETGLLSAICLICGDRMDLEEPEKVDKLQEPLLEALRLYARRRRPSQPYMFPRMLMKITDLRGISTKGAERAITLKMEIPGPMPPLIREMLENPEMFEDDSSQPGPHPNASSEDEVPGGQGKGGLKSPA
Outline: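 HepG2 cells transiently transfected with multiplexed reporter units expressing chimeric RARg-GAL4 and GAL4-UAS-driven reporters; 24 h compound exposure. Reporter mRNA quantified by RT-PCR with fluorescent labelling and capillary electrophoresis; gain-of-signal fitted relative to DMSO baseline.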

[10] = biological target: Retinoic acid receptor alpha (Homo sapiens) (UniProt P10276); assay: ATG_RARa_TRANS: Attagene TRANS-FACTORIAL HepG2 Assay for human Retinoic Acid Receptor alpha (RARa) (AID 2283005; active means hit-call score of the fitted dose curve at least 0.9, where 1 is the maximum)
Chain of Retinoic acid receptor alpha (Homo sapiens) (P10276 whole entry, looked up, the tested form may be a part): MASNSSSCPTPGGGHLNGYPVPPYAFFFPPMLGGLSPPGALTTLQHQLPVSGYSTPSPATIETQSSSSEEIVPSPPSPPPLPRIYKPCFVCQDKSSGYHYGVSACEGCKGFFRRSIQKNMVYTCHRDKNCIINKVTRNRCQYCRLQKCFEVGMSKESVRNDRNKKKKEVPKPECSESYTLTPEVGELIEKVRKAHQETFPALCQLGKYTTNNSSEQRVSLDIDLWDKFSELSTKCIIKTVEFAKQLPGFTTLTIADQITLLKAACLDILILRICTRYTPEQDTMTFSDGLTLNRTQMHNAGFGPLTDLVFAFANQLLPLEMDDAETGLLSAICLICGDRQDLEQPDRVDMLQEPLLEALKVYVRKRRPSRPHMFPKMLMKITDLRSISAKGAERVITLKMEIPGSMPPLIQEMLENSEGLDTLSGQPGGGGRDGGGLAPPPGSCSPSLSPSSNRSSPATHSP
Outline: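 HepG2 cells transiently transfected with multiple reporter units expressing chimeric RARα-GAL4 fusion, with GAL4-UAS-driven reporters. After 24 h compound exposure, reporter mRNA induction quantified by RT-PCR and capillary electrophoresis with fluorescent labeling; gain-of-signal fitted relative to DMSO control.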

Measured: AC50

CCc1ccc(O)c(C(C)(C)C)c1
active: [1] 39 µM | [3] 31.5 µM | [4] 34.8 µM | [6] 17.4 µM
inactive: [2] | [5]

CCCCCCCCCCCCCCCCOS(=O)(=O)O
inactive: [1] | [3] | [4] | [6]
active: [2] 9.15 µM | [5] 16.9 µM

CCCCCCCCCCCCCCO
active: [1] 38.4 µM | [3] 35.5 µM
inactive: [2] | [6]

O=C(O)c1cccc(C[C@@H]2COc3ccc(OCc4nc5cc(F)ccc5s4)cc3[C@@H]2O)c1
inactive: [1] | [2] | [3] | [4] | [6]

CCCCCCCCCC
active: [4] 0.781 µM
inactive: [1] | [2] | [3]

O=C(NO)C1(NS(=O)(=O)c2ccc(Oc3ccc(F)cc3)cc2)CCOCC1
inactive: [1] | [7] | [3] | [8] | [4] | [9]
active: [6] 31.7 µM

CCCCCCCC/C=C\CCCCCCCC(=O)OC[C@@H](O)[C@H]1OC[C@H](O)[C@H]1O
inactive: [1] | [2] | [3] | [10] | [4] | [5] | [9]

c1ccc2ncccc2c1
inactive: [1] | [2] | [3] | [4]

OCCNCCO
inactive: [1] | [7] | [3] | [4]

OC(O)(C(F)C(O)(O)C(F)(F)F)C(F)(F)F
inactive: [7] | [3] | [8] | [4] | [6] | [9]
active: [1] 53.3 µM and 53.6 µM | [4] 27.3 µM

CCCCC(CC)C(=O)OCCOCCOCCOC(=O)C(CC)CCCC (stereo not given)
active: [6] 27.5 µM
inactive: [1] | [7] | [3] | [10] | [4]

CCCC(CCC)C(=O)O
inactive: [1] | [2] | [3] | [4] | [6]

OC(CCl)CCl
inactive: [1] | [2] | [3] | [4]

O=c1[nH]cnc2c1ncn2[C@H]1CC[C@@H](CO)O1
inactive: [1] | [7] | [3] | [8] | [4] | [6]

CC(=O)c1ccccc1
inactive: [1] | [2] | [3] | [4]

NC(N)=O
inactive: [1] | [7] | [3] | [4]

NC(=O)N(O)[C@@H]1COc2cc(OCc3ccccc3)ccc21
inactive: [1] | [2] | [3] | [8] | [4] | [6]

CC(C)CCCCCCOC(=O)C1CCCCC1C(=O)OCCCCCCC(C)C (stereo not given)
active: [6] 1.37 µM
inactive: [1] | [2] | [3] | [8] | [4]

FC(F)(F)COC(OCC(F)(F)F)OCC(F)(F)F
inactive: [1] | [7] | [3] | [8] | [10] | [4] | [6]

Cn1c(=O)c2[nH]cnc2n(C)c1=O
inactive: [1] | [2] | [3] | [4] | [6]

Cc1ccc(S(=O)(=O)NC(=O)NN2CCCCCC2)cc1
inactive: [1] | [2] | [3] | [4] | [5] | [6] | [9]

COc1cc2c(c(OC)c1OC)-c1ccc(OC)c(=O)cc1[C@@H](NC(C)=O)CC2
inactive: [3] | [6] | [9]
active: [1] 0.148 µM | [4] 0.148 µM
